# Inconclusive results are not listed. Where a call stands in place of a potency, no number is given. The source holds several records for some structures; these can differ, active in one and inactive in another. Calls of active or inactive are those of the source. Unless noted, calls come from the whole dose curve; as a rule, active = well fitted curve in the direction sought with a large enough effect; inconclusive = small, poorly fitted or top-dose-only effect, or another doubt; inactive = no such curve, though single readings can be large; an effect the other way counts as inactive or inconclusive.
# Key:
# [1] = qHTS for Inhibitors of Plasmodium falciparum (DD2) proliferation (AID 504314); note: potency is the fitted concentration of half-maximal effect;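 for activity, negative = inhibition: parasite DNA measured by SYBR Green fluorescence after red cell lysis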
# Outline: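 Infected RBCs, 0.3% parasitemia, 2.5% Hct; compound 72 h, 37C/5% CO2; lyse + SYBR Green I, RT overnight, dark; read ex485/em535; normalize to DMSO and artemisinin 0.29 uM.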
# [2] = qHTS for Inhibitors of Plasmodium falciparum (GB4) proliferation (AID 504315); note: nearly all actives have a fitted effect of over 50% in size; note: potency is the fitted concentration of half-maximal effect
# Outline: (§1)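 Erythrocytes infected with P. falciparum line (0.3% parasitemia, 2.5% hematocrit final) incubated with compounds 72 h at 37 °C, 5% CO2; SYBR Green lysis buffer added, fluorescence read next day. Normalized to 0.29 uM artemisinin and DMSO.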
# [3] = qHTS for Inhibitors of Plasmodium falciparum (7G8) proliferation (AID 504316); note: nearly all actives have a fitted effect of over 65% in size; note: potency is the fitted concentration of half-maximal effect
# Outline: as §1
# [4] = qHTS for Inhibitors of Plasmodium falciparum (CP250) proliferation (AID 504320); note: potency is the fitted concentration of half-maximal effect
# Outline: as §1
# [5] = target: Atrial natriuretic peptide receptor 1 (Homo sapiens) (UniProt P16066); assay: Natriuretic polypeptide receptor (hNpr1) antagonism - Pilot CMLD screen (AID 1347052; calls by dose curve;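 note: HEK293 cells with hNpr1 stimulated by hNppA peptide at 0.1 nM; cGMP level read as GloSensor luciferase luminescence after agonist stimulation; series mostly up to about 9.2 µM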)
# Atrial natriuretic peptide receptor 1 (Homo sapiens), sequence (P16066 whole entry, looked up): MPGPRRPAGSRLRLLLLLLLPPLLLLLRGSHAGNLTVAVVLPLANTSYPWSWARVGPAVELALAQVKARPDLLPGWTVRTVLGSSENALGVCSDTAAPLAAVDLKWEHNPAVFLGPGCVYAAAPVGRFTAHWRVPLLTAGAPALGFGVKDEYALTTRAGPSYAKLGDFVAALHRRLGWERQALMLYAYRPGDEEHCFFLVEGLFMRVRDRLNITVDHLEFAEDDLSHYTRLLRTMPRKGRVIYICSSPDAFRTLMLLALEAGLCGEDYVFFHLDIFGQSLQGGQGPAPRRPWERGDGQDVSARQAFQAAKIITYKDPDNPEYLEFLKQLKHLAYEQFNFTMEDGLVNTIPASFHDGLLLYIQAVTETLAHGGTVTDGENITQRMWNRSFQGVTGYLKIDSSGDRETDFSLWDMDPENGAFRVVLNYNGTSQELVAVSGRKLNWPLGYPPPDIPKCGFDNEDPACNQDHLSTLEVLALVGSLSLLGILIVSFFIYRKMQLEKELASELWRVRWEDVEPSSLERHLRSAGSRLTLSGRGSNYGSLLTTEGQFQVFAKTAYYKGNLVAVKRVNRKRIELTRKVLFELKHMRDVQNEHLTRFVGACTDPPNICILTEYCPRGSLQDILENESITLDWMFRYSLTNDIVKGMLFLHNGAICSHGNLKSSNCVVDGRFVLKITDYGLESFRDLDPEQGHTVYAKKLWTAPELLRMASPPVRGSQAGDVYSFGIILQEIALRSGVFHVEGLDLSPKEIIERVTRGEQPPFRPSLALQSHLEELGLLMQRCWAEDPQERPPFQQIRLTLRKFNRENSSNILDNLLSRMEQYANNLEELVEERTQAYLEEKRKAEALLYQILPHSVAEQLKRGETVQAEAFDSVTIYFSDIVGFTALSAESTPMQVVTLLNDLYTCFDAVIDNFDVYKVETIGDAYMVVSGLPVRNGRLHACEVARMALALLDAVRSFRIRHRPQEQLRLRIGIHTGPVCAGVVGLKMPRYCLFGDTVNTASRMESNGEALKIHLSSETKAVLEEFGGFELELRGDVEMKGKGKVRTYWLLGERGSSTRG
# [6] = qHTS for Inhibitors of Plasmodium falciparum (HB3) proliferation (AID 504318); note: nearly all actives have a fitted effect of over 60% in size; note: potency is the fitted concentration of half-maximal effect
# Outline: as §1
Compound,Potency [1],Potency [2],Potency [3],Potency [4],Potency [5],Potency [6],"activity, negative = inhibition [1]"
CC(=O)OC[C@H]1O[C@H](CCON=C(C)CCC(=O)OC[C@H]2O[C@H](C#Cc3ccccc3)C=C[C@H]2Oc2ccc(C)cc2)C=C[C@H]1OC(C)=O,inactive,inactive,inactive,inactive,inactive,–,–
COC(=O)C1=C(C)C(=O)[C@]2(O)c3ccccc3N(C)[C@]12C,inactive,inactive,–,inactive,inactive,inactive,–
COc1cc2c(c(OC)c1OC)C1(c3ccccc3)CCCCCC1[C@@H]2NC(=O)C(F)(F)F (stereo not given in full),inactive,inactive,inactive,inactive,inactive,–,–
COc1cc2c(cc1OC)[C@@H]1O[C@](c3ccsc3)(C2)Oc2cc(-c3ccccc3)oc(=O)c21,inactive,inactive,1.9 µM (active) and inactive,inactive,inactive,–,–
CCOC(=O)CCN1C(=O)[C@@H]2[C@H]3[C@H](O)[C@H](O)CC(=NNC(=O)OCc4ccc(OC)cc4)[C@H]3CC[C@H]2C1=O,inactive,inactive,inactive,inactive,inactive,–,–
COC(=O)C1=C(C)N(Cc2ccccc2)C(=NCCc2ccccn2)NC1c1cccc(C(F)(F)F)c1 (stereo not given),0.948 µM (active),0.601 µM (active),–,0.849 µM (active),inactive,inactive,–
COC(=O)N[C@@H](c1ccc(Cl)cc1)C(C(C)=O)C(=O)OC (stereo not given in full),inactive,inactive,–,–,inactive,inactive,–
CC(=O)OC[C@H]1O[C@@H](ON=C[C@@H](C)[C@H](OCc2ccccc2)C(C)C)[C@@H](OC(C)=O)[C@@H](OC(C)=O)[C@@H]1OC(C)=O,inactive,inactive,–,inactive,inactive,inactive,–
C#CCCCON=C1C[C@@H](O)[C@H](O)[C@H]2[C@@H]3C(=O)N(C4CCCCC4)C(=O)[C@@H]3CC[C@H]12,inactive,inactive,inactive,inactive,inactive,–,–
CCOC(=O)C1=CN(CCC=C(C)C)C(=O)N(C(C)=O)C1c1ccccc1 (stereo not given),inactive,inactive,inactive,inactive,inactive,–,–
COc1ccc(OC[C@@H]2CC3[C@@H](CC[C@@H](C)[C@H]3c3ccc(Br)cc3)C(=O)O2)cc1 (stereo not given in full),inactive,inactive,–,–,inactive,inactive,–
CCCNC(=O)CC1OC(C2CCCCC2)Cc2ccccc21 (stereo not given),inactive,inactive,inactive,inactive,inactive,–,–
C=CCN1C(=O)C2(CC(C)=C[C@@H](C)O2)c2c(Br)cccc21 (stereo not given in full),inactive,inactive,–,inactive,inactive,inactive,–
COc1ccc(CN2C=C3C(=O)C(C)(OC(=O)C4CCCC4)C(=O)C=C3C=C2c2ccsc2)cc1 (stereo not given),–,inactive,inactive,inactive,inactive,–,-5.43% [at 1.12 µM] (inactive)
COc1cc2c(cc1OC)[C@@H]1O[C@](CCCCN3C(=O)c4ccccc4C3=O)(C2)Oc2c1c(=O)oc1ccccc21,1.5 µM (active),1.69 µM (active),–,–,inactive,2.39 µM (active),–
CCOC(=O)N1C2=NC(C(=O)OC)=C(C(=O)OC)[C@@H]3N(Cc4ccccc4)c4ccccc4[C@]23C[C@H]1C(=O)OC,–,inactive,–,–,inactive,inactive,-1.2% [at 1.12 µM] (inactive)
O=P1(O)Oc2c(-c3ccccc3)cc3ccccc3c2-c2c(c(-c3ccccc3)cc3ccccc23)O1,inactive,inactive,inactive,inactive,inactive,–,–
COCCN1C(=O)CC[C@@]23C1=NC(C(=O)OC)=C(C(=O)OC)[C@@H]2N(Cc1ccccc1)c1ccccc13,inactive,inactive,inactive,inactive,inactive,–,–
O=C(NN=C1C[C@@H](O)[C@H](O)[C@H]2[C@@H]3C(=O)N(Cc4ccc5c(c4)OCO5)C(=O)[C@@H]3CC[C@H]12)OCc1ccccc1,inactive,inactive,–,–,inactive,inactive,–
CCN1C(=NCc2ccc3c(c2)OCO3)NC(CCc2ccccc2)C(C(=O)OC)=C1C (stereo not given),inactive,inactive,–,inactive,inactive,inactive,–
C[C@H]1CC[C@H]2C(=O)N[C@H](Cc3ccccc3)C(=O)N2[C@H]1c1ccccc1,inactive,inactive,–,inactive,inactive,inactive,–
COC(=O)C1=C(C(=O)OC)[C@@H]2N(C)c3ccccc3[C@@]23C[C@@H](C(=O)OC)N(C(=O)NCCBr)C3=N1,inactive,inactive,–,inactive,inactive,inactive,–
O=C1[C@H]2[C@@H]3[C@@H](O)[C@H](O)CC(=NOCc4ccccc4)[C@H]3CC[C@H]2C(=O)N1C[C@@H]1CCCO1,inactive,inactive,–,inactive,inactive,inactive,–
N#CCCCS(=O)(=O)c1nnnn1-c1ccccc1,inactive,inactive,–,inactive,inactive,inactive,–
C#C[C@@H]1C=C[C@H](Oc2ccc(OC)cc2)[C@H](CO)O1,inactive,inactive,–,inactive,inactive,inactive,–

Compound,Potency [1],Potency [2],Potency [3],Potency [4],Potency [5],Potency [6],"activity, negative = inhibition [1]"
COCCN1C(=O)NC(c2ccc(Br)cc2)C(C(C)=O)=C1C (stereo not given),inactive,inactive,–,inactive,inactive,inactive,–
O=C(C=Cc1ccccc1)N1CCC[C@H]1CO,inactive,inactive,–,inactive,inactive,inactive,–
C=CCN1C(=O)CC[C@@]23C1=NC(C(=O)OC)=C(C(=O)OC)[C@@H]2N(C)c1ccccc13,inactive,inactive,–,inactive,inactive,inactive,–
COCC=CC1=CC2=CC(=O)C(C)(OC(=O)c3cnc4ccccc4n3)C(=O)C2=CN1CC(C)C (stereo not given),inactive,inactive,–,inactive,inactive,inactive,–
CCCCCCCC1=Cc2ccc(F)cc2C(C(C(C)=O)C(=O)OC)N1C(=O)OC (stereo not given),inactive,inactive,–,inactive,inactive,inactive,–
CCN(CC)CC(O)CN1CCCCc2nc(C)c(C)cc21 (stereo not given),inactive,inactive,–,inactive,inactive,inactive,–
CCC12C=C(C=Cc3ccccc3)C(CC)(C1)C(c1ccccc1)CC2=O (stereo not given),inactive,inactive,–,inactive,inactive,inactive,–
CC(=O)[C@H]1[C@H](CCc2ccccc2)NC(=O)N(Cc2ccccc2)[C@@H]1C,inactive,inactive,–,inactive,inactive,inactive,–
C[C@@H]1C=CCCO[C@]12C(=O)N(Cc1ccccc1C(F)(F)F)c1ccccc12,inactive,inactive,–,inactive,inactive,inactive,–
CCCCC[C@]12Cc3cc(OC)c(OC)cc3[C@H](O1)c1c(cc(C)n(-c3ccccc3)c1=O)O2,inactive,inactive,–,inactive,inactive,2.94 µM (active) and inactive,–
C=CCN1c2ccccc2[C@]23C[C@@H](C(=O)OC)N(C(=O)Nc4ccc(C(F)(F)F)cc4)C2=NC(C(=O)OC)=C(C(=O)OC)[C@H]13,inactive,inactive,–,inactive,inactive,inactive,–
COCCN1C(=S)NC(c2cccc(F)c2)C(C(=O)OC)=C1C (stereo not given),inactive,inactive,–,inactive,inactive,inactive,–
COC(=O)N[C@@H](c1cccc(F)c1)[C@]1(C(=O)OC)CCCC1=O,inactive,inactive,–,inactive,inactive,inactive,–
COC(=O)[C@H]1O[C@@H](c2cc(OC)c(C)c(OC)c2O)[C@H](C)[C@@H](O)[C@@H]1C,inactive,inactive,–,inactive,inactive,inactive,–
CCOC(=O)[C@@]1([C@@H](NC(=O)OC)c2cccc(C)c2)CCCC1=O,inactive,inactive,–,inactive,inactive,inactive,–
COc1ccc([C@]23Cc4cc(C#N)ccc4[C@H](O2)C2=C(CC4(CCCCC4)OC2=O)O3)cc1,inactive,inactive,–,inactive,inactive,inactive,–
COC(=O)C1=C(C)N(CC2CC2)C(=NCCc2cccnc2)NC1c1ccccc1 (stereo not given),inactive,inactive,–,inactive,inactive,inactive,–
C=CCNC(=O)N1CCc2nc(-c3ccccc3)c3c(c2C1)CO[C@@H](C)C3,–,inactive,–,inactive,inactive,inactive,-1.14% [at 1.12 µM] (inactive)
COc1ccc2c(c1)[C@@]1(OCCC=C[C@@H]1C)C(=O)N2Cc1ccc(Br)cc1,inactive,inactive,–,inactive,inactive,inactive,–
COc1cc2c(cc1OC)CSC1C(=O)N(C)C(SC2)C(=O)N1C,inactive,inactive,–,inactive,inactive,inactive,–
C=CC[C@@](C(C)=O)(C(=O)OC)[C@@H](NC(=O)OC(C)(C)C)c1ccccc1,inactive,inactive,–,inactive,inactive,inactive,–
C[C@@H]1C=CCC(=O)N[C@@H](c2ccccc2)[C@H](C)C=CCC(=O)N[C@@H]1c1ccccc1,inactive,inactive,–,inactive,inactive,inactive,–
COC(=O)C1=C(C(=O)OC)[C@@H]2N(C)c3ccccc3[C@@]23C[C@@H](C(=O)OC)N(C(=O)Nc2cccc(C#N)c2)C3=N1,inactive,inactive,–,inactive,inactive,inactive,–
CC1(OC(=O)c2ccc(Cl)nc2)C(=O)Cc2cc(-c3ccsc3)ncc2C1=O (stereo not given),–,inactive,–,inactive,inactive,inactive,-1.5% [at 1.12 µM] (inactive)
